Several values for one entry are separate records, joined by “and”; a condition that tells them apart may be missing. Identical values can stand only once. Hit rate of the full screen: of about 5,500 compounds, about 2,000 (36%) were called active. Inconclusive results (about 18%) are left out. No stated cut-off is given here; in the data, active means normalized growth mostly below about 0.91 (no sharp cut-off); inconclusive means no clear call, values can overlap the other calls; inactive means mostly above about 0.92. The list shows a part of the results.
Assay: chemical genetic growth profiling, strain panel (AID 1159580);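 further: tested at 20 µM; growth read once vehicle control cultures reached saturation at 30 °C; 1 = growth at the plate median or of vehicle wells; lower values mean less growth of the strain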
Conditions: growth OD

Measured: normalized growth

ClC1=C(Cl)C2(Cl)C3C4CC(C5OC45)C3C1(Cl)C2(Cl)Cl (configuration not stated)
inactive: S. cerevisiae deletion strains, locus YAL013W, strain DEP1, hits give low values 0.992 | S. cerevisiae deletion strains, locus YBR021W, strain FUR4, hits give low values 0.948 and 0.959 | S. cerevisiae deletion strains, locus YBR229C, strain ROT2, hits give low values 0.997 and 1 | S. cerevisiae deletion strains, locus YCL029C, strain bik1, hits give low values 0.967 and 1.02 | S. cerevisiae deletion strains, locus YDL035C, strain GPR1, hits give low values 0.981 and 0.974 | S. cerevisiae deletion strains, locus YDL074C, strain BRE1, hits give low values 1.03 | S. cerevisiae deletion strains, locus YDL101C, strain DUN1, hits give low values 0.993 and 1 | S. cerevisiae deletion strains, locus YDL134C, strain PPH21, hits give low values 0.998 and 0.988 | S. cerevisiae deletion strains, locus YDL185W, strain tfp1, hits give low values 0.996 and 1.03 | S. cerevisiae deletion strains, locus YDL192W, strain arf1, hits give low values 0.986 and 1.01 | S. cerevisiae deletion strains, locus YDR101C, strain arx1, hits give low values 0.973 and 1.01 | S. cerevisiae deletion strains, locus YDR150W, strain NUM1, hits give low values 1 and 0.976 | S. cerevisiae deletion strains, locus YDR162C, strain NBP2, hits give low values 0.999 and 0.969 | S. cerevisiae deletion strains, locus YDR318W, strain mcm21, hits give low values 0.983 and 1.01 | S. cerevisiae deletion strains, locus YDR388W, hits give low values 0.97 and 1.01 | S. cerevisiae deletion strains, locus YDR502C, strain sam2, hits give low values 0.983 and 1 | S. cerevisiae deletion strains, locus YEL061C, strain CIN8, hits give low values 1 | S. cerevisiae deletion strains, locus YER110C, hits give low values 0.971 and 1.02 | S. cerevisiae deletion strains, locus YER155C, strain BEM2, hits give low values 0.982 and 1.01 | S. cerevisiae deletion strains, locus YER167W, strain BCK2, hits give low values 0.976 and 0.99 | S. cerevisiae deletion strains, locus YGL078C, strain dbp3, hits give low values 0.978 and 1.01 | S. cerevisiae deletion strains, locus YGL086W, strain mad1, hits give low values 0.983 and 1.01 | S. cerevisiae deletion strains, locus YGL248W, strain PDE1, hits give low values 1 and 1.01 | S. cerevisiae deletion strains, locus YGR078C, strain PAC10, hits give low values 1 and 1.01 | S. cerevisiae deletion strains, locus YGR135W, strain pre9, hits give low values 0.988 and 0.995 | S. cerevisiae deletion strains, locus YGR229C, strain SMI1, hits give low values 0.971 | S. cerevisiae deletion strains, locus YGR252W, strain gcn5, hits give low values 0.968 and 0.972 | S. cerevisiae deletion strains, locus YHR030C, strain SLT2, hits give low values 0.99 and 1.04 and 1.01 | S. cerevisiae deletion strains, locus YHR079C, strain IRE1 (second series), hits give low values 0.971 and 1.01 | S. cerevisiae deletion strains, locus YHR079C, strain IRE1, hits give low values 1.01 | S. cerevisiae deletion strains, locus YHR094C, strain hxt1, hits give low values 0.974 and 1.01 | S. cerevisiae deletion strains, locus YHR129C, strain ARP1, hits give low values 0.998 and 1.02 | S. cerevisiae deletion strains, locus YHR200W, strain rpn10, hits give low values 0.978 and 1.02 | S. cerevisiae deletion strains, locus YIL066C, strain RNR3, hits give low values 1 and 0.968 | S. cerevisiae deletion strains, locus YIL073C, strain SPO22, hits give low values 0.919 and 1.08 | S. cerevisiae deletion strains, locus YIL125W, strain kgd1, hits give low values 0.985 and 1.01 | S. cerevisiae deletion strains, locus YIR030C, strain dcg1, hits give low values 0.979 and 1.02 | S. cerevisiae deletion strains, locus YJL095W, strain BCK1, hits give low values 1.02 and 1.05 and 1.06 | S. cerevisiae deletion strains, locus YJL134W, strain LCB3, hits give low values 0.982 and 1.01 | S. cerevisiae deletion strains, locus YJL168C, strain set2, hits give low values 0.98 and 1.01 | S. cerevisiae deletion strains, locus YJL187C, strain SWE1 (second series), hits give low values 0.991 and 1.02 | S. cerevisiae deletion strains, locus YJR043C, strain POL32, hits give low values 0.975 and 0.987 | S. cerevisiae deletion strains, locus YJR066W, strain TOR1, hits give low values 0.962 | S. cerevisiae deletion strains, locus YJR075W, strain HOC1, hits give low values 1 and 1.03 | S. cerevisiae deletion strains, locus YKL009W, strain mrt4, hits give low values 0.988 and 1.01 | S. cerevisiae deletion strains, locus YKL068W, hits give low values 0.986 and 1 | S. cerevisiae deletion strains, locus YKL085W, strain MDH1 (second series), hits give low values 0.983 and 0.995 | S. cerevisiae deletion strains, locus YKL085W, strain MDH1, hits give low values 0.983 and 0.995 | S. cerevisiae deletion strains, locus YKL190W, strain CNB1, hits give low values 1 and 0.986 | S. cerevisiae deletion strains, locus YKR001C, strain vps1, hits give low values 0.98 and 1.02 | S. cerevisiae deletion strains, locus YLR039C, strain RIC1, hits give low values 0.975 and 1.15 | S. cerevisiae deletion strains, locus YLR058C, strain SHM2, hits give low values 0.984 and 1.02 | S. cerevisiae deletion strains, locus YLR102C, strain apc9, hits give low values 0.984 and 1.01 | S. cerevisiae deletion strains, locus YLR113W, strain HOG1, hits give low values 0.937 | S. cerevisiae deletion strains, locus YLR262C, strain YPT6, hits give low values 0.953 and 1.24 | S. cerevisiae deletion strains, locus YLR268W, strain sec22, hits give low values 0.977 and 1.02 | S. cerevisiae deletion strains, locus YLR330W, strain CHS5, hits give low values 0.996 and 1.01 | S. cerevisiae deletion strains, locus YLR342W, strain FKS1 (second series), hits give low values 0.984 and 0.998 | S. cerevisiae deletion strains, locus YLR371W, strain rom2, hits give low values 0.97 and 1.02 | S. cerevisiae deletion strains, locus YLR418C, strain cdc73, hits give low values 0.964 and 0.976 | S. cerevisiae deletion strains, locus YML016C, strain PPZ1, hits give low values 0.996 and 1 | S. cerevisiae deletion strains, locus YML032C, strain rad52, hits give low values 0.967 and 0.998 | S. cerevisiae deletion strains, locus YML124C, strain tub3, hits give low values 0.973 and 1.01 | S. cerevisiae deletion strains, locus YMR078C, strain ctf18, hits give low values 0.973 and 1.01 | S. cerevisiae deletion strains, locus YMR223W, strain ubp8, hits give low values 0.975 and 1.01 | S. cerevisiae deletion strains, locus YMR263W, strain SAP30, hits give low values 1.01 | S. cerevisiae deletion strains, locus YMR307W, strain GAS1, hits give low values 0.909 and 0.97 | S. cerevisiae deletion strains, locus YNL067W, strain RPL9B, hits give low values 0.999 and 1.04 | S. cerevisiae deletion strains, locus YNL128W, strain TEP1, hits give low values 0.994 and 1.02 | S. cerevisiae deletion strains, locus YNL153C, strain GIM3, hits give low values 0.999 and 1.03 | S. cerevisiae deletion strains, locus YNL183C, strain NPR1, hits give low values 0.948 | S. cerevisiae deletion strains, locus YNL233W, strain BNI4, hits give low values 0.994 and 1.06 | S. cerevisiae deletion strains, locus YNL250W, strain rad50, hits give low values 0.965 and 1 | S. cerevisiae deletion strains, locus YNL271C, strain bni1, hits give low values 0.975 and 1.01 | S. cerevisiae deletion strains, locus YNL298W, strain CLA4, hits give low values 0.97 and 1.01 | S. cerevisiae deletion strains, locus YNL307C, strain MCK1, hits give low values 0.947 and 1.02 | S. cerevisiae deletion strains, locus YNL322C, strain KRE1, hits give low values 0.998 | S. cerevisiae deletion strains, locus YNR052C, strain pop2, hits give low values 0.965 and 1.01 | S. cerevisiae deletion strains, locus YOL006C, strain TOP1, hits give low values 1.01 | S. cerevisiae deletion strains, locus YOL012C, strain htz1 0.925 and 0.987 | S. cerevisiae deletion strains, locus YOL147C, strain pex11, hits give low values 0.966 and 1.02 | S. cerevisiae deletion strains, locus YOR061W, strain CKA2, hits give low values 0.998 and 1 | S. cerevisiae deletion strains, locus YOR069W, strain VPS5, hits give low values 0.995 and 1.01 | S. cerevisiae deletion strains, locus YOR136W, strain idh2, hits give low values 0.974 and 1.02 | S. cerevisiae deletion strains, locus YOR144C, strain elg1, hits give low values 0.97 and 1 | S. cerevisiae deletion strains, locus YOR184W, strain ser1, hits give low values 0.967 and 1.01 | S. cerevisiae deletion strains, locus YOR231W, strain MKK1, hits give low values 1.04 | S. cerevisiae deletion strains, locus YOR316C, strain cot1, hits give low values 0.976 and 1.01 | S. cerevisiae deletion strains, locus YPL055C, strain LGE1, hits give low values 0.999 | S. cerevisiae deletion strains, locus YPL241C, strain CIN2, hits give low values 0.999 and 1.01 | S. cerevisiae deletion strains, locus YPL256C, strain CLN2, hits give low values 1.04 | S. cerevisiae deletion strains, locus YPR119W, strain clb2, hits give low values 0.974 and 1.01 | S. cerevisiae deletion strains, locus YPR141C, strain kar3, hits give low values 0.969 and 1.01 | S. cerevisiae deletion strains, locus YPR163C, strain tif3, hits give low values 0.961 and 1.01 | S. cerevisiae deletion strains, locus YPR167C, strain met16, hits give low values 0.983 and 1.01 | S. cerevisiae deletion strains, strain wtn01, hits give low values 0.971 and 1.03 | S. cerevisiae strains, strain wild type, hits give low values 0.994 and 1.01
